Out of some 220,000 compounds screened, about 16,000 (7.3%) were called active. Another 25% or so got no clear call; they are omitted. The sample as a whole holds a higher share of actives than the screen did. Unmarked numbers belong to inactive results. Calls come from the whole dose curve; as a rule, active = well fitted inhibition curve with a large enough effect (not every such curve was filed as active); inconclusive = small, poorly fitted or top-dose-only effect, or another doubt; inactive = no such curve, though single readings can be large or run the other way.
biological target: Aldehyde dehydrogenase 1A1 (Homo sapiens) (UniProt P00352); assay: qHTS Assay for Inhibitors of Aldehyde Dehydrogenase 1 (ALDH1A1); conditions: Purified ALDH1A1, NADH fluorescence, propionaldehyde substrate; series mostly up to 75.3 µM; activity, negative = inhibition: at the top concentration;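 for activity, negative = inhibition: plate controls were no enzyme wells and a reference inhibitor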
Sequence (P00352 whole entry, looked up): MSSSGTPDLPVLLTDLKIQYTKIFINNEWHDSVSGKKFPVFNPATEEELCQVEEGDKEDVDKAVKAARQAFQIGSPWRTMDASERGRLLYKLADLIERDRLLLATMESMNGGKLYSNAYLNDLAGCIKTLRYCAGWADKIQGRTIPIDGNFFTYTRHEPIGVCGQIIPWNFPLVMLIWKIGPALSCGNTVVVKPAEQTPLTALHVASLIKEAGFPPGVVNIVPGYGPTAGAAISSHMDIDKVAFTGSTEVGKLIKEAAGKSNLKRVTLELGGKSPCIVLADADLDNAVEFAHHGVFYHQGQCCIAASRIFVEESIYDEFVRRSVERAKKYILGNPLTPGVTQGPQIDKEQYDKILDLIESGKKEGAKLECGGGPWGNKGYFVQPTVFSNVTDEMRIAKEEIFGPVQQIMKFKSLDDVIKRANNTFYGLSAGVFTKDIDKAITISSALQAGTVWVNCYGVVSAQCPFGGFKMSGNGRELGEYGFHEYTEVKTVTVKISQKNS
Potency is the fitted concentration of half-maximal effect.

Structure (SMILES) | activity, negative = inhibition | Potency
CCCCN1CCNC1=S | 5.33% | –
COCc1ccc(C(=O)N2CCc3c([nH]c4ccccc34)C2c2ccccn2)s1 (stereo not drawn) | -0.297% | –
COc1cccc(N(Cc2nnc3n2CCCCC3)C(=O)Nc2ccccc2F)c1 | 0.321% | –
COc1ccc(NC(=O)c2sc(N)nc2-c2ccccc2)cc1 | 7.79% | –
CCOc1ccc(CCN2C(=O)c3cccnc3C2=O)cc1OCC | 4.81% | –
Cc1ccc(C)c(NC(=O)C2CCCN2C(=O)OC(C)(C)C)c1 (stereo not drawn) | -11.1% | –
O=c1[nH]c(=S)[nH]c2[nH]c(=S)[nH]c12 | – | 10 µM (active)
Cc1cccc(C)c1NC(=O)N1CC=C(n2c(=O)[nH]c3ccccc32)CC1 | – | 6.31 µM (active)
O=C(NCc1ccc2c(c1)OCO2)c1ccc(Cl)s1 | 11.5% | –
CCSc1nnc(NC(=O)c2ccc(C)cc2)s1 | -8.87% | –
Cc1ccc(-c2noc(CSc3nnc(-c4cccs4)n3C)n2)cc1 | -10.9% | –
Cc1nn(-c2ccccc2)c2c1C(c1ccc(F)cc1)C(C#N)=C(N)O2 (stereo not drawn) | – | 3.55 µM (active)
COc1ccc(-n2c(SCC(=O)Nc3sc4c(c3C#N)CCCC4)nnc2-c2ccc(O)cc2)cc1 | 1.64% | –
O=C(CSc1ncn[nH]1)Nc1ccnc2ccccc12 | – | 22.4 µM (active)
Cc1ccc(C(=O)N/N=C\c2cc(Br)c(Br)o2)cn1 | -1.22% | –
O=C(CN1CCSCC1)N/N=C/c1ccc(F)cc1F | – | 31.6 µM (active)
O=C1N=C(N2CCCC2)S/C1=C\c1cccc(Br)c1 | – | 25.1 µM (active)
C#Cc1ccc([C@@H]2C=C(C(=O)O)O[C@H](OCCCCO)C2)cc1 | -7.97% | –
CCC(=O)Nc1cccc(NC(=O)CSc2nnnn2C2CCCC2)c1 | – | 12.6 µM (active)
COc1ccc(NC2=CC(=S)NC(C)(C)C2)cc1 | 1.47% | –
CCN(CC)S(=O)(=O)c1ccc(N2CCOCC2)c(NC(=O)C2COc3ccccc3O2)c1 (stereo not drawn) | 9.44% | –
Cn1c2c(c(=O)n(C)c1=O)C1c3ccccc3OCC1C(C)(C)O2 (stereo not drawn) | – | 28.2 µM (active)
CCN(CC)c1ccc2cc(C(N)=O)/c(=N\NC(=O)c3ccncc3)oc2c1 | -10.6% | –
O=C(Oc1cccc(O)c1)C1CCCCC1 | 3.69% | –
Cc1cccc(N2CCN(C(=O)c3ccccc3NC(=O)C3CCCCC3C(=O)O)CC2)c1 (stereo not drawn) | -1.92% | –
O=C(Nc1ccccc1)c1nnsc1S(=O)(=O)c1ccc(Cl)cc1 | – | 2.24 µM (active)

Structure (SMILES) | activity, negative = inhibition | Potency
CC(C)OCCCNC(=O)c1ccc(C2SCC(=O)N2Cc2ccco2)cc1 (stereo not drawn) | – | 10 µM (active)
CN(C)c1nc(N)nc(CSc2ccccn2)n1 | -4.05% | –
Cc1ccc(SCCC(=O)Nc2cc(C)on2)cc1 | -1.48% | –
O=C(c1ccc(F)cc1)n1c(=S)nc2ccccn21 | – | 25.1 µM (active)
Cc1ccc(-c2cccc([C@H]3[C@@H]4C=CC[C@@H](C)[C@@H]4C(=O)N3Cc3ccccc3)c2)cc1 | 7.38% | –
O=C(Nc1ccc(Br)c2cccnc12)c1ccc(Cn2cc([N+](=O)[O-])cn2)o1 | -4.37% | –
O=[N+]([O-])c1cccc(-c2nnc3c4ccccc4c4ccccc4n23)c1 | -0.482% | –
C=CCN(CC=C)CCOc1ccccc1[N+](=O)[O-] | -17% | –
NS(=O)(=O)c1ccc(NC(=S)NC(=O)c2cccc(Br)c2)cc1 | – | 25.1 µM (active)
O=C(CSc1nnc2scc(-c3ccc(F)cc3)n12)NCc1ccco1 | -5.13% | –
CCCCCCCCCCOC(=O)C[N+](C)(C)CC1CCCCC1O (stereo not drawn) | 4.34% | –
CCN(CC)C(=O)Oc1ccc(OC(=O)N(CC)CC)cc1 | -3.17% | –
O=C(COC(=O)[C@H](Cc1ccccc1)NC(=O)c1cccs1)Nc1cc(F)ccc1F | – | 14.1 µM (active)
COc1ccc(NC(=S)Nc2ccc(S(N)(=O)=O)cc2)c(C)c1 | -13.6% | –
CCOC(=O)c1cccc(NC(=O)CCOc2ccccc2)c1 | 3.3% | –
O=C(NCc1csc(-c2cccs2)n1)C1CC1 | -8.54% | –
Cc1ccc(S(=O)(=O)N2CCCC2C(=O)OCc2nc3sc(C)c(C)c3c(=O)[nH]2)cc1 (stereo not drawn) | -11.1% | –
O=C(/C=C/c1ccc(Cl)cc1Cl)NCc1ccco1 | -14.2% | –
COc1ccc(NC(=S)NCCNC(C)=O)cc1 | 4.48% | –
CN1CCC(=NNC(=O)CN(c2cccc(Cl)c2)S(C)(=O)=O)CC1 | 10.8% | –
C=C(C)Cn1c(N2CCCC2)nc2c1c(=O)[nH]c(=O)n2C | – | inactive
Cc1cccc(N2C(=O)CC(SC(N)=Nc3ccccc3)C2=O)c1 (stereo not drawn) | 2.23% | –
CCOc1ccc2nc(/N=C/c3nc(-c4ccccc4)oc3O)sc2c1 | -2.59% | –
CC(C)CC(=O)NC(=S)Nc1cc(C(=O)O)ccc1Cl | 10.3% | –
CC(=O)Nc1ccc(NC(=O)C(C)n2c3ccccc3c3nc(=O)cc(C)n32)cc1 (stereo not drawn) | 2.7% | –
O=[N+]([O-])c1ccccc1/C=N/n1c(COc2ccccc2)n[nH]c1=S | – | 15.8 µM (active)

Structure (SMILES) | activity, negative = inhibition | Potency
COC(=O)Cc1ccc(NC(=S)NCc2ccco2)cc1 | 4.15% | –
CCc1nnc(NC(=O)c2sc3nc(C)cc(COC)c3c2N)s1 | -6.62% | –
c1csc(-c2nnc(COc3ccc4c(c3)OCO4)o2)c1 | -8.68% | –
CCC(C)(C)NC(=O)CN(C(=O)CCC(=O)Nc1cc(C)ccn1)c1ccc2c(c1)OCCO2 | 2.32% | –
COc1cccc(OCCCN2CCCCCC2)c1 | – | 14.1 µM (active)
Cn1nnc2cc(C(=O)NCCC3=CCCCC3)ccc21 | -7.74% | –
COc1cccc(NC(=O)c2nn(-c3ccc(OC)cc3OC)c(=O)c3ccccc23)c1 | 2.87% | –
Cc1cc(Cl)ccc1NC(=S)NCCCN1CCCC1=O | 6.05% | –
Cc1cccc(NC(=S)N2CCC(O)CC2)c1C | -11% | –
Cc1cc(C)n2nc(C(=O)N3CCN(Cc4ccc5c(c4)OCO5)CC3)nc2n1 | 5.33% | –
CCC(C(=O)Nc1ccc2c(c1)OCCO2)c1ccccc1 (stereo not drawn) | -4.94% | –
COc1ccc(CCNC(=O)c2cc(-c3ccc4c(c3)OCO4)on2)cc1OC | 8.9% | –
COc1ccc(-c2nn(-c3ccccc3)cc2/C=C\C(=O)Nc2ccc(C(=O)O)cc2)cc1 | -6.04% | –
CC(Nc1nc(N2CCCC2)nc2ccccc12)c1ccccc1 (stereo not drawn) | -8.47% | –
COCCn1c(CN2CCC(Cc3ccccc3)CC2)nc2c1c(=O)n(C)c(=O)n2C | 7.1% | –
O=C(O)COc1ccc(/C=N/O)cc1Br | -1.14% | –
COc1cccc(C(=O)N2CCCC(CCC(=O)NCc3ccc(F)c(F)c3)C2)c1 (stereo not drawn) | -7.32% | –
COCCNC(=S)c1ccc(OC)cc1 | – | 20 µM (active)
O=C(NC(=S)Nc1ccc(NC(=O)c2cccs2)cc1)c1ccc([N+](=O)[O-])cc1 | -13.7% | –
CCOC(=O)CSc1nc(C)cc2c1C(=O)OC2 | -2.92% | –
O=C(Cn1c(N2CCN(C/C=C/c3ccccc3)CC2)nc2ccccc21)c1ccccc1 | 3.06% | –
CCC(C)NC(=O)c1ccccc1NC(=O)c1ccccc1N(C)S(C)(=O)=O (stereo not drawn) | 3.65% | –
COn1c(-c2ccc(Cl)cc2Cl)nc2ncccc21 | 15.4% | –
Cc1ccc(OCCCC(=O)N2CCOCC2)c(C)c1 | -7.47% | –
CC(C)(C)c1ccc(C(=O)CSc2ncn[nH]2)cc1 | – | 20 µM (active)
O=C(NC1CC1)C1CCCN(C(=O)NC2CCCCC2)C1 (stereo not drawn) | 2.75% | –

Reference: PubChem BioAssay AID1030 (National Center for Advancing Translational Sciences (NCATS), 2008)
